In ChEMBL document CHEMBL1201862, “PubChem BioAssay data set” (2004):
Screen size: about 400,000 compounds; about 2,100 (0.53%) were called active. Inconclusive results (about 14%) are left out. The rule behind the calls is not given here. Shown is part of a subset that was picked to be rich in actives.

These compounds were tested against Ataxin-2 (Homo sapiens) (UniProt Q99700) (assay: qHTS for Inhibitors of ATXN expression.).
Type: functional

Sequence of Ataxin-2 (Homo sapiens) (Q99700 whole entry): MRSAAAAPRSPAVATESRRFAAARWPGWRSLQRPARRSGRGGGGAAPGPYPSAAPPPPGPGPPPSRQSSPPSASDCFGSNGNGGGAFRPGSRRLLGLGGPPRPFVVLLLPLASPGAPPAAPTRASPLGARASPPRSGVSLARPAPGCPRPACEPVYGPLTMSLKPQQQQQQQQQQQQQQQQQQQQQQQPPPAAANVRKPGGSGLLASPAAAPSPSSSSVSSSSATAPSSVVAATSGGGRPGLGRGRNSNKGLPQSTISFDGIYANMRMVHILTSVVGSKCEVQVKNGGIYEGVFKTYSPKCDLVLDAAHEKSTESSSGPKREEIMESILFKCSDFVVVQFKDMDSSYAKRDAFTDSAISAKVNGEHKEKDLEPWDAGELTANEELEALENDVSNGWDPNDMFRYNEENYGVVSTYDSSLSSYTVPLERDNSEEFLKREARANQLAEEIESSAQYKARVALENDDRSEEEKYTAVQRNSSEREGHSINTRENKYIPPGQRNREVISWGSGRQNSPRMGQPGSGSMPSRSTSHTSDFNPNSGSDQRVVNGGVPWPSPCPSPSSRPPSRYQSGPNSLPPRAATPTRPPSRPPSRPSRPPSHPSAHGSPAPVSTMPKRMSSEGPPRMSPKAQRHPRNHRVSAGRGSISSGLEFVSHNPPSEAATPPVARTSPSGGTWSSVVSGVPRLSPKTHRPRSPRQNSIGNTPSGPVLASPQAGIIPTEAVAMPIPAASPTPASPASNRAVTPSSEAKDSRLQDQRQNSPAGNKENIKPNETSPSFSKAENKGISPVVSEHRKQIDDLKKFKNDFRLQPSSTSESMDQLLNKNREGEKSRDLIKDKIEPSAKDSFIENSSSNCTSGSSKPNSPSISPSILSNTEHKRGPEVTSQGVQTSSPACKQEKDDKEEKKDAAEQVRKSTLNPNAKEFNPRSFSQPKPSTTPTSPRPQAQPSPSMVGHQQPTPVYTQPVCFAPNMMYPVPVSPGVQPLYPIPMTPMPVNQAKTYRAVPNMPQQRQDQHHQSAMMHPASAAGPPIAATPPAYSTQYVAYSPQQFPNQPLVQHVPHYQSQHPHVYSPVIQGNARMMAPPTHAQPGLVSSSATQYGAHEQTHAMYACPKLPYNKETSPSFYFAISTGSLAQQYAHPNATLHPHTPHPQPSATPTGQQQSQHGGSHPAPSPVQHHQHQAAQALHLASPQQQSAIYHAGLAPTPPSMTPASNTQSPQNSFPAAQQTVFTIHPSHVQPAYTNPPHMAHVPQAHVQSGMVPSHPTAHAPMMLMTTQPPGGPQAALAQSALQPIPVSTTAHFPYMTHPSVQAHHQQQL

SMILES	Potency
CCOc1ccc(C(=O)C(CN2CCOCC2)c2ccccc2)cc1 (centres undefined)	35.5 µM (active)
CCc1nc2ccc(C(=O)N3CCN(c4cc(C)ccc4C)CC3)cc2nc1CC	inactive
CCOC(=O)c1cc(C#N)c(Nc2ccccc2OC)nc1C(F)(F)F	inactive
COc1ccc(CCNC(=O)CSc2nnnn2C)cc1OC	inactive
Cc1ccccc1-n1c2nc(=O)n(C)c(=O)c-2cc2ccccc21	inactive
N#CC(=C(O)COC(=O)CCC1CCCCC1)c1nc2ccccc2[nH]1	39.8 µM (active)
Cc1nc2ccccc2c2oc(C(=O)NCC3COc4ccccc4O3)cc12 (centres undefined)	35.5 µM (active)
O=C(CN(c1ccc(Br)cc1)S(=O)(=O)c1ccc(Cl)c([N+](=O)[O-])c1)NCC1CCCO1 (centres undefined)	31.6 µM (active)
Cc1ccc2c(CN(C)Cc3cccc(Cl)c3)cc(=O)oc2c1C	inactive
C=C(C)COc1ccc(-c2ncncc2-c2ccc(Br)cc2)c(O)c1	inactive
COc1ccccc1CCNC(=O)Cc1c(C)c2ccc(O)cc2oc1=O	inactive
COc1ccc(NC(=O)c2cc3c(Cl)nc4ccccc4c3s2)cc1OC	35.5 µM (active)
CC(C)c1ccc(-n2nc3ccc(N)cc3n2)cc1	inactive
O=C(COC(=O)c1cccnc1)NC1CCCc2ccccc21 (centres undefined)	inactive
C=CCC[C@@H](Cc1ccc(F)cc1)C(=O)OC[C@@H](Cc1c[nH]c2ccccc12)NC(=O)[C@H](CC=C)CC(=O)N(CCO)Cc1ccccc1	22.4 µM (active)
Nc1c(C(=O)N/N=C/c2cccnc2)oc2nc(-c3ccccc3)cc(-c3ccco3)c12	inactive
CCOc1ccc(N2CC(c3nc4ccccc4n3CCCOc3ccccc3)CC2=O)cc1 (centres undefined)	22.4 µM (active)
CC(=O)N1CCC(=NNc2ncc(C(F)(F)F)cc2Cl)CC1	inactive
Cc1ccccc1CNc1ccc(C(CC(N)=O)NC(=O)c2ccc(Br)cc2)cc1[N+](=O)[O-] (centres undefined)	39.8 µM (active)
CCCc1nc2ccc(C(=O)OC)cn2c1Cc1ccccc1C(F)(F)F	39.8 µM (active)
Cc1ccc(Nc2ncc(C(=O)N3CCN(c4ccc(F)cc4)CC3)c3ccccc23)cc1Cl	inactive
O=C(c1cccnc1)N1CCN(Cc2ccc3ccccc3c2)CC1	inactive
COc1ccc(C(C)=O)cc1CSc1nc2ccccc2c(=O)n1-c1ccccc1	35.5 µM (active)
SC1=C2CCCCCC2=NC2(CCCCCC2)S1	44.7 µM (active)
